Measurements: PubChem BioAssay (Tox21)
Values joined by “and” are separate entries in the source; they are usually repeats but may differ in a detail not shown here. Equal values may be shown once. Records with an inconclusive call do not appear. Where a structure was tested more than once in an assay, its records may differ in their call. Active and inactive are the calls of the source. Calls come from the whole dose curve; as a rule, active = well fitted cell-killing curve with a large enough effect in the repeat runs; inconclusive = weak or mixed curves; inactive = no such curve, though single readings can be large or run the other way.

Experiment: qHTS assay for identifying genotoxic compounds that show differential cytotoxicity against isogenic chicken DT40 cell lines with known DNA damage response pathways - Rad54/Ku70 mutant cell line (AID 743015); note: nearly all actives have a fitted effect of over 60% in size
Settings: DT40 Rad54/Ku70 mutant viability, CellTiter-Glo, 40 h; series mostly up to 66.8 µM; activity change, negative = cytotoxicity: at the top concentration
From the text: National Center for Advancing Translational Sciences [NCATS]
NIH Chemical Genomics Center [NCGC]
U.S. Environmental Protection Agency [EPA]
National Institutes of Environmental Health Sciences [NIEHS]
National Toxicology Program [NTP]
U.S. Food and Drug Administration [FDA]
DNA repair pathways play a critical role in cellular homeostasis by repairing DNA damage induced by endogenous processes and xenobiotics. Isogenic chicken DT40 cell lines deficient in different DNA repair pathways can be used to identify genotoxic compounds and aid in characterizing the nature of the DNA damage induced. Two DNA repair-deficient cell lines with disrupted genes, Rad54/Ku70 or Rev3, were used to screen the Tox21 10K compound library. Possible genotoxicity was based on the presence of a significant increase in cytotoxicity in one or more of the DNA repair-deficient cell lines compared to that observed in the parental DNA repair-proficient cell line. CellTiter Glo viability assay (Promega, Madison, WI) was used to measure cell viability in these cells after compound treatment. This assay includes the data from the Rad54/Ku70 mutant cell line.
Tox21 Assay Protocol Summary:
300 DT40 mutant cells in 5 uL/well were dispensed into white, solid-bottom 1536-well plates using a Multidrop Combi (ThermoFisher Scientific, Waltham, MA) dispenser. After the assay plates were incubated at 37 C/5% CO2 for approximately 0.5 hour, 23 nL of compounds dissolved in DMSO, positive controls or DMSO only was transferred into the assay plate by a pintool work station (Kalypsys, San Diego, CA). The assay plates were incubated at 37 C/5% CO2 for 40 hours. After 5 uL per well of CellTiter-Glo reagent was added into each well of the assay plates, the plates were incubated for 30 min at room temperature and the luminescence intensity of the plates was measured using a ViewLux (PerkinElmer, Shelton, CT) plate reader.
% is set by controls: 0 for no effect and ±100 for the full control effect; potency is the fitted concentration of half-maximal effect.

Compound | activity change, negative = cytotoxicity | Potency
CC(C)(O)c1ccccc1CC[C@@H](SCC1(CC(=O)O)CC1)c1cccc(/C=C/c2ccc3ccc(Cl)cc3n2)c1 | -10.8% (inactive) | 
CC(C)CCCCCCOC(=O)CCCCC(=O)OCCCCCCC(C)C | -2.59% (inactive) | 
COC(=O)[C@@H]1CC2=CC(=O)CC[C@]2(C)[C@@]23O[C@@H]2C[C@@]2(C)[C@@H](CC[C@@]24CCC(=O)O4)[C@H]13 | 3.68% (inactive) | 
O=C(O)c1cccc(O)c1 | -0.908% [at 95.1 µM] (inactive) | 
CC(C)C(=O)O | 7.8% (inactive) | 
CCCCCCOC(=O)C(C)C | -0.707% (inactive) | 
CCC(C)(C)C1CCC(O)CC1 (stereo not given) | 6.04% (inactive) | 
Nc1ccc(Cl)cc1[N+](=O)[O-] | 3.73% (inactive) | 
c1cnc2c(n1)CCCC2 | 3.59% (inactive) | 
CC(=O)Oc1ccc2c(c1)CC[C@@H]1[C@@H]2CC[C@]2(C)[C@@H](O)CC[C@@H]12 |  | 23.7 µM (active)
Oc1cc(O)c(Cl)cc1Cl | -13.3% [at 95.1 µM] (inactive) | 
Cc1ccc(/C=N/n2c(-c3ccccc3)csc2=S)cc1 |  | 29.8 µM (active)
NC(=O)N(O)[C@@H]1COc2cc(OCc3ccccc3)ccc21 |  | 61.1 µM (active)
COc1ccc(CCC(=O)c2c(O)cc(O[C@@H]3O[C@H](CO)[C@@H](O)[C@H](O)[C@H]3O[C@@H]3O[C@@H](C)[C@H](O)[C@@H](O)[C@H]3O)cc2O)cc1O | 2.99% (inactive) | 
CCCCCCOC(=O)CCCCCCCC(=O)OCCCCCC | -1.46% (inactive) | 
NC(=O)Nc1ccc(Cl)cc1 | 7.26% (inactive) | 
N#C/C(=C1/SC[C@@H](c2ccc(Cl)cc2Cl)S1)n1ccnc1 |  | 26.6 µM (active) and 23.7 µM (active) and 33.5 µM (active)
COC(=O)Nc1nc2ccc(C(=O)c3cccs3)cc2[nH]1 |  | 0.237 µM (active)
O=C(CS)OCCOC(=O)CS |  | 61.1 µM (active)
Cc1nccn1-c1ccc(Sc2cccc(C3(C(N)=O)CCOCC3)c2)cc1 |  | 1.37 µM (active)

Compound | activity change, negative = cytotoxicity | Potency
COCc1c(C(C)C)nc(C(C)C)c(/C=C/[C@@H](O)C[C@@H](O)CC(=O)O)c1-c1ccc(F)cc1 |  | 0.298 µM (active)
CCCCCCCC/C=C\CCCCCCCC(=O)OC | 0.67% (inactive) | 
O=S1OCCO1 | -2.2% [at 95.1 µM] (inactive) | 
O=C(C(=O)c1ccccc1)c1ccccc1 | -22.8% (inactive) | 
C=CC(C)(C)CC(=O)OC | -3.07% [at 95.1 µM] (inactive) | 
C1COCO1 | 3.41% (inactive) | 
O=Cc1c(Cl)cccc1Cl | 7.77% [at 95.1 µM] (inactive) | 
CCOc1cc(N)c(Cl)cc1C(=O)NCC1CN(Cc2ccc(F)cc2)CCO1 (stereo not given) |  | 21.1 µM (active)
c1cc[c]([Bi]([c]2ccccc2)[c]2ccccc2)cc1 |  | 61.1 µM (active)
O=C(CCC1CCN(Cc2ccccc2)CC1)c1ccc2c(c1)NCCCC2 |  | 8.41 µM (active)
Cc1cc(O)c(C(C)C)cc1Cl |  | inactive and 48.6 µM (active)
CC1CC(=O)NN=C1c1ccc(NCC(C)(C)NCC(O)COc2cc(Cl)ccc2C#N)cc1 (stereo not given) |  | 0.668 µM (active)
Brc1cc(-c2ccc(Br)c(Br)c2Br)cc(Br)c1Br | 6.03% (inactive) | 
Cc1ccc(Nc2nccc(N(C)c3ccc4c(C)n(C)nc4c3)n2)cc1S(N)(=O)=O |  | 10.6 µM (active)
CCCCC1C(=O)N(c2ccccc2)N(c2ccc(O)cc2)C1=O (stereo not given) |  | 5.07 µM (active)
CC(C)CCCCCOC(=O)CCCCC(=O)OCCCCCC(C)C |  | 61.1 µM (active)
N#C/C(=C1\SCC(c2ccccc2Cl)S1)n1ccnc1 (stereo not given) |  | 29.8 µM (active)
CC(COc1ccc(C(C)(C)C)cc1)OS(=O)OCCCl (stereo not given) | 5.94% [at 95.1 µM] (inactive) | 
CCCCN(CCCC)C(=S)SSC(=S)N(CCCC)CCCC | 4.84% (inactive) | 
Fc1c(F)c(F)c(Br)c(F)c1F | -2.85% (inactive) | 
